High-throughput results: PubChem, Paczesny and Yang Labs, IUPUI and University of Michigan
The full list was thinned out, with hits kept by preference.
ST2 IL33 inh: blocks human ST2 binding to IL-33; Q01638; AlphaLISA ST2-Fc/biotin-IL-33 interaction, 1 h; inhibition, % for hits at 17 µM; 78,000 compounds, 2.3% hits; in the data active = inhibition above about 30%
Target sequence (Q01638 whole entry, looked up): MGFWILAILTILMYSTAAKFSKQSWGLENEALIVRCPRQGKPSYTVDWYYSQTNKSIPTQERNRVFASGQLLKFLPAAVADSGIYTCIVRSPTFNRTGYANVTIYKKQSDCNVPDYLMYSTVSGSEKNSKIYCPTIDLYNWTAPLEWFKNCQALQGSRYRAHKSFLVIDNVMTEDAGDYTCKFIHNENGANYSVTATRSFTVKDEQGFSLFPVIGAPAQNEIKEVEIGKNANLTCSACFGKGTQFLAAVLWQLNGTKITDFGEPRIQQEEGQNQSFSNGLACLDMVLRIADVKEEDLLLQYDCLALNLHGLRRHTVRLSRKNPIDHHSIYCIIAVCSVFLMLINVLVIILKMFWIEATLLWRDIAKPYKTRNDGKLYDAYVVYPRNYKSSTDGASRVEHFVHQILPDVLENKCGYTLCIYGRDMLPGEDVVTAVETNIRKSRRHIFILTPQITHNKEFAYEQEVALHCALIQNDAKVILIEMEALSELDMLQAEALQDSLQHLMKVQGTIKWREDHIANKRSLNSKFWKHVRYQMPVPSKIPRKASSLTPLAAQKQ
Hits are given with their value; n = inactive; ! = not active in a repeat.

SMILES | ST2 IL33 inh
CCOc1ncccc1-c1ccc(C)nc1N | n
Cc1[nH]n(-c2cccc(Cl)c2)c(=O)c1C=Nc1ccc(Cl)cc1[N+](=O)[O-] | n
O=C1C(Nc2cccc(C(F)(F)F)c2)=C(N2CCOCC2)C(=O)c2ccccc21 | 67%
O=[N+]([O-])c1cccc(CN2CCCCCC2)c1 | n
CC(=O)Nc1ccc(S(=O)(=O)N2C[C@@H]3C[C@H](C2)c2ccc(-c4cccc(C(F)(F)F)c4)c(=O)n2C3)cc1 | n
CN1CCN(c2nc3c(c(=O)n(C)c(=O)n3C)n2CCSc2nc3ccccc3o2)CC1 | n
CCOc1ccc2c(=O)c(-c3ccc(F)cc3)c(C)oc2c1 | n
C/C=C/c1ccc(OCc2ccccc2)c(OC)c1 | n
O=C(Nc1cccc(C(F)(F)F)c1)N[C@H]1[C@H](O)[C@@H](N2CCCCC2)[C@@H]2OC[C@H]1O2 | n
CN1CCN(c2nc3c(c(=O)n(C)c(=O)n3C)n2Cc2c(Cl)cccc2Cl)CC1 | n
O=C(NCc1cccnc1)c1cccc(OC2CCN(C(=O)C3CCOC3)CC2)c1 (configuration not stated) | n
Cc1cc2c(cc1-c1nccn1C(C)CCn1cccn1)OCCO2 (configuration not stated) | n
Cc1ccc2oc(C(=O)NC3C(=O)Nc4cccc(C)c43)cc2c1 (configuration not stated) | n
COc1ccccc1OC1CN(C(=O)c2cnn(Cc3ccccc3)c2)C1 | n
O=C(C1CCC(CNS(=O)(=O)c2cccc3nsnc23)CC1)N1CCc2ccccc2C1 (configuration not stated) | n
Cc1noc(C)c1C1CCCN1C(=O)c1cnn2ccn(C)c12 (configuration not stated) | n
O=C1C(=O)N(c2nccs2)C(c2ccccc2F)C1=C(O)c1ccc([N+](=O)[O-])cc1 (configuration not stated) | n
CN1CCN([C@H]2[C@@H]3OC[C@@H](O3)[C@@H](NC(=O)Nc3ccccc3)[C@@H]2O)CC1 | 35%
Cc1cccc(C)c1OCCCN(C)C(=O)c1ccc2[nH]c(=O)c(=O)[nH]c2c1 | n
Cc1nc2c(c(=O)n1C)CN(C(=O)c1ccccc1C1CCNC1)C2 (configuration not stated) | n
CCN1CCN(c2nc3c(c(=O)[nH]c(=O)n3C)n2CCSc2nc3ccccc3o2)CC1 | n
COc1ccc2cc3cc(C(=O)Nc4cccc(Cl)c4)oc3nc2c1 | 36%
COc1ccccc1OCc1cc(C(=O)N2CCC2c2ccccc2)n[nH]1 (configuration not stated) | n
Cc1ccc(S(=O)(=O)Nc2ccc(NC(=O)c3ccc(F)cc3)cc2)cc1 | n
CCOc1ccc(C2=C(CN(C)C)C(c3ccc(F)cc3)c3ccccc3O2)cc1 (configuration not stated) | 40%
SMILES | ST2 IL33 inh
CCN1CCN(C(=O)C2c3ccccc3C(=O)N3CCc4ccccc4C23)CC1 (configuration not stated) | n
Cc1[nH]c2c(C(=O)N3CCC4(CC3)C(=O)NCCN4C)cccc2c1C | n
CCc1nc(CN2CCC(c3n[nH]c(=O)n3-c3ccccc3)CC2)c(C)[nH]1 | n
CCc1ccc(S(=O)(=O)N=C2C=C(Nc3cccc(C(=O)O)c3)C(=O)c3ccccc32)cc1 | 52%
CCc1nc(C)c(C(=O)N2CC[C@@H](c3sccc3C)[C@H](O)C2)o1 | n
CCC(C)NC(=O)c1cc2c(=O)oc3ccccc3c2s1 (configuration not stated) | n
N#Cc1c(N)n(-c2ccc(Cl)cc2)c2nc3ccccc3nc12 | n
CNc1nc2c(C)cccn2c(=O)c1C=Nc1ccc(Cl)cc1 | n
CCCN1C(=O)/C(=C2\SC(N)=NC2=O)c2cc(Br)ccc21 | 33.0%
CS(=O)CCC(C(=O)O)N1C(=O)c2ccccc2C1=O (configuration not stated) | 38%!
COc1ccc2oc(=Nc3ccc(C#N)cc3)c(C(=O)Nc3ccccc3)cc2c1 | n
O=C1NC(c2cccc(Br)c2)Nc2ccccc21 (configuration not stated) | n
Cc1c(Cl)c(C)c([N+](=O)[O-])c(O)c1C=Nc1ccccc1 | n
COc1ccc2cc(C(=O)NC(C)=O)c(=Nc3ccc(C#N)cc3)oc2c1 | 37%
COc1ccc(CNc2ncnc(NCc3ccc(OC)cc3)c2[N+](=O)[O-])cc1 | n
O=C(COc1ccc([N+](=O)[O-])cc1)NCc1ccccc1 | n
Cc1cc(N2C(=O)CSC2c2cccnc2)ccc1Br (configuration not stated) | n
COc1cccc(NC(=O)CSCc2ccc(Cl)cc2)c1 | n
O=C(Nc1ccc(F)c(Cl)c1)c1cc(-c2ccc3c(c2)OCO3)on1 | n
Cc1cc(C)n(CCCNC(=O)c2nc3ccccc3[nH]c2=O)n1 | n
O=[N+]([O-])c1ccc(C(O)CC(O)C(Cl)(Cl)Cl)cc1 (configuration not stated) | n
CN(C)c1ccc(CN2CCN(c3ccc([N+](=O)[O-])cc3)CC2)cc1 | 51.0%
O=C1CC2CS(=O)(=O)CC2N1c1cc(Cl)ccc1Cl (configuration not stated) | n
CCCC(=O)N(c1ccc(OC)cc1OC)C1C=CS(=O)(=O)C1 (configuration not stated) | n
N#Cc1c(-n2ncnc2-c2cccs2)sc2c1CCCCC2 | 44%
SMILES | ST2 IL33 inh
O=C1NCC2(CCCN(c3cnc4ccccc4n3)CC2)O1 (configuration not stated) | n
CCCc1[nH]n(-c2nc3ccccc3s2)c(=O)c1C(C)=NCCO | n
O=C(c1ccco1)N1CCN(Cc2cccn2-c2ncccn2)CC1 | n
COc1ccc2nc(NC3=NC(c4ccccc4)CC(=O)N3)nc(C)c2c1 (configuration not stated) | n
CCOC(=O)c1sc(=Nc2ccc(C)cc2)n(CCN2CCOCC2)c1C | n
Cc1ccc(COc2ccc(/C=C3\SC(=O)N(CC(=O)N4CCOCC4)C3=O)cc2)cc1 | n
CCN(CC)c1ccc(/C=C2\SC(=O)N(CC(=O)N3CCOCC3)C2=O)cc1 | n
CN(C)c1ccc(/C=C/c2nc3ccc(I)cc3c(=O)n2C)cc1 | 42%
CCc1nc(C)c(CC(=O)N2CCCC(N3CCCC3=O)C2)c(=O)[nH]1 (configuration not stated) | n
Cc1ccc(S(=O)(=O)N2CCCCC2)cc1C(=O)NC1CCCCC1 | n
O=C(c1ccccc1Br)N(c1ccc(F)cc1)C1C=CS(=O)(=O)C1 (configuration not stated) | n
Cc1ccccc1C1=N/C(=C\c2ccccc2)C(=O)O1 | 33.0%
COc1ccccc1Nc1ncc(C(=O)N(C)Cc2ccccc2)c2ccccc12 | n
O=C(O)c1ccc(NCc2cccs2)cc1 | n
O=C(O)c1cccc(NS(=O)(=O)c2cccc(C(=O)Nc3ccccc3)c2)c1 | n
O=C1c2ccccc2C(=O)c2c1cccc2S(=O)(=O)Nc1ccc(Cl)cc1 | 52.0%
CCC(C)N(Cc1cccnc1)Cc1cccc(C)n1 (configuration not stated) | n
CNC(=O)c1ccc(/C=C2\Sc3ccccc3N(Cc3ccc(F)cc3)C2=O)cc1 | n
COc1ccc(CCNc2oc(COc3ccc(Cl)cc3)nc2C#N)cc1 | 38%
O=C(Nc1nonc1-c1nc2ccccc2[nH]1)c1ccccc1Cl | 32%
O=S(=O)(Nc1ccccn1)c1ccc(N=Cc2cccc(Br)c2)cc1 | n
COc1cccc(C2C(C#N)=C(N)Oc3c2c(=O)n(C)c(=O)n3C)c1 (configuration not stated) | n
CCN(Cc1ccccc1)Cc1ccc(NC(C)=O)cc1 | n
COc1cc(C(=O)Nc2ccc(Cl)c(Cl)c2)cc(OC)c1OC | n
Cc1ccc(N2C(=O)C(N3C(=O)c4ccccc4C3=O)C2c2ccc(N(C)C)cc2)cc1F (configuration not stated) | 31%!
N#Cc1ccc(Br)cc1/C=C/C(=O)O | 80%
